Rows were chosen to be rich in hits. Some 4.8% of all compounds tested hit in one or more screens of this group.
STAT1 act = STAT1 signaling activators, primary screen, cell-based, HTS, luciferase reporter; NIH 3T3 STAT1-luciferase reporter, IFN-gamma, luminescence; 100% = IFN-gamma alone, no compound; activation (% of control), % at 5.5 µM; hit rate 2.6% among 200,000;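 active = activation above the screen-wide mean activation plus 3 SD, cut at about 130% in these data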;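 also: raw ratio to IFN-gamma control signal so 100% means no change and 0% no light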
NF-kB expr up = activators of NF-kB expression in neurons, primary screen, cell-based, HTS | human neuronal cells, NF-kB reporter expression; stronger effect = higher value | fold change at 12.5 µM | hit rate 1.6% among 190,000 | AID 1239, 2008; in the data active = fold change above about 3.3
Wee1 degr inh = Wee1 degradation inhibitors, primary screen, cell-based, HeLa, Wee1K328M-luciferase, luminescence; reporter increase, % at 5 µM; Wee1-like protein kinase (Homo sapiens), P30291; HeLa Luc-Wee1K328M stability; 100% = proteasome inhibitor MG132 effect; hit rate 1.2% among 220,000;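 active = activation above the mean of all tested compounds plus 3 SD, set per screening run, cut at about 8.8% in these data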;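 also: cells exposed to compound for 20 h before luminescence read; 0% = DMSO alone and 100% = MG132 at 30 µM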
Target sequence (P30291 whole entry K328M): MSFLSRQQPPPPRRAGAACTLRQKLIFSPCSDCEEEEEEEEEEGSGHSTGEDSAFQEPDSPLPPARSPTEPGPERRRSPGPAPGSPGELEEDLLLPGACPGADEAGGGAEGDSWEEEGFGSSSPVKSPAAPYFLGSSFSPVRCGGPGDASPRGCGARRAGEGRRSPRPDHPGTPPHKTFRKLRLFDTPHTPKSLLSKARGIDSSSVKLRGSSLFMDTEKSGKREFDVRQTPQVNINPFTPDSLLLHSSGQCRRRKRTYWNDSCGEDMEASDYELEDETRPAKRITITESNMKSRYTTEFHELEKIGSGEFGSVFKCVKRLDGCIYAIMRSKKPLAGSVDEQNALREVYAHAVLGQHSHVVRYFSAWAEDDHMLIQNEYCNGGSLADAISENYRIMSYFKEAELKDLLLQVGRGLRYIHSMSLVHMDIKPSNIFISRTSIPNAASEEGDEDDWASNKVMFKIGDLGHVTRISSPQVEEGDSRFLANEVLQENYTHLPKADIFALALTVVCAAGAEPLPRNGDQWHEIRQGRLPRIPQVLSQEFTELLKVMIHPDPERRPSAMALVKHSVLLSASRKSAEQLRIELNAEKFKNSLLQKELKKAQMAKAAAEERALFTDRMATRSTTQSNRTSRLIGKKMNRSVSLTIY
APP 5'UTR act = activators of APP 5'UTR luciferase reporter, primary screen, SH-SY5Y cells; SH-SY5Y APP 5'UTR luciferase reporter, luminescence; zero percent = DMSO vehicle wells; activation, % at 2 µM; hit rate 1% among 190,000; AID 1276, 2008;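 active = activation above a set limit, based on mean plus 3 SD of controls, cut at about 140% in these data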
APP 5UTR inh = inhibitors of APP translation via 5'UTR reporter, primary screen, APP 5'UTR luciferase, SH-SY5Y cells. SH-SY5Y APP 5'UTR-luciferase reporter, luminescence. inhibition, % at 2 µM. hit rate 0.82% among 190,000;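 active = inhibition above a set limit, derived from the sample mean plus 3 SD, cut at about 45% in these data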
Hsp70 act = Hsp70 transcriptional activators, primary screen, cell-based, HeLa, Hsp70 promoter luciferase, luminescence, 10 µM; HeLa Hsp70 promoter luciferase reporter; scaled: vehicle 0, proteasome-inhibitor control 100%; activation, % at 10 µM; hit rate 0.04% among 200,000; AID 1203, 2008;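 active = activation above the mean across all tested compounds plus 3 SD, cutoff set per campaign, cut at about 5.5% in these data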;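 also: 100% = MG132 at 30 µM as the positive control and 0% = DMSO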
STAT1 activ conf = STAT1 signaling activators, confirmation, cell-based, HTS, luciferase reporter; shares compounds with STAT1 act; NIH 3T3 STAT1-luciferase reporter, IFN-gamma potentiation, luminescence; 100% = IFN-gamma EC80 alone, no compound; activation (% of control), % at 5.7 µM; hit rate 97% among 1,200;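 active = activation above a set limit carried over from the earlier primary STAT1 screen, cut at about 140% in these data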;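 also: simple ratio to median IFN-gamma plus DMSO wells so 0% means no light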
NFkB act STAT1ct = NF-kB reporter activators, TNF-alpha stimulated, counter-screen for STAT1 activator project, cell-based, HEK293T, luciferase luminescence. AID 1306, 2008. activation (% of control), % at 5.7 µM. shares compounds with STAT1 act. 100% = TNF-alpha with vehicle only. hit rate 43% among 1,200;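 active = activation above the mean of solvent-only control wells plus 3 SD, set per campaign, cut at about 130% in these data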;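 also: TNF-alpha given at a submaximal dose yielding about 80% of full reporter signal; values are well signal over median control so 100% means no change and 0% no light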
STAT3 act 2 = STAT3 reporter activation by STAT1 hits, confirmation, counter-screen for STAT1 activator project, U3A cells, luciferase, luminescence. shares compounds with STAT1 act. IL-6; cells lack STAT1; 100 = IL-6 alone, no compound effect. activation (% of control), % at 5.7 µM. hit rate 46% among 1,200. AID 1316, 2008;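 active = activation above the solvent-only control well mean plus 3 SD, set per plate batch, cut at about 110% in these data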;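 also: 0% = no luminescence and 100% = median IL-6 plus DMSO wells; higher means more STAT3 reporter activation so hits are non-selective activators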
Active calls of the source: *; · = no result given.

SMILES	STAT1 act	NF-kB expr up	Wee1 degr inh	APP 5'UTR act	APP 5UTR inh	Hsp70 act	STAT1 activ conf	NFkB act STAT1ct	STAT3 act 2
O=C(N/N=C/c1ccsc1)c1ccccn1	127.5	2.19	-0.3	36.0	-36.0	-0.3	·	·	·
CCOc1cc(CN2CCN(CCc3ccccc3)C(CCO)C2)ccc1OC (centres undefined)	91.5	1.29	-1.3	-1.8	1.8	0.0	·	·	·
CCC(=O)Nc1ccc2c(c1)ncn2-c1ccc(C)cc1	162.4*	2.65	3.7	103.3	-103.3	0.1	183.4*	136.3*	135.4*
Cc1ccc2c(c1)C1CN(C)CCC1N2C(=O)COc1ccc(N(C)S(=O)(=O)c2cccs2)cc1 (centres undefined)	·	·	0.8	·	·	·	·	·	·
COc1ccc(NCc2ccc3c(c2)OCO3)cc1Cl	102.3	1.4	2.7	10.1	-10.1	1.4	·	·	·
Cc1ncsc1C(=O)Nc1nc2c(s1)CCCC2	153.9*	3.17	3.0	100.6	-100.6	0.5	174.8*	124.4	105.2
O=[N+]([O-])c1ccc(Sc2ncccn2)c([N+](=O)[O-])c1	·	·	0.2	·	·	·	·	·	·
O=C(N/N=C/c1ccccc1F)c1csc2c1CCCC2	156.9*	4.04*	-1.0	33.2	-33.2	0.1	217.3*	120.3	105.4
CN(C)CCNc1nc2sc3c(c2c(=O)n1-c1ccccc1)CCCCC3	·	·	2.0	·	·	·	·	·	·
CN(/N=C/c1ccc2c(c1)OCO2)c1ccccc1	155.1*	2.21	2.6	93.1	-93.1	-0.2	180.5*	138.7*	108.3
CCOc1ccc(/C=N/NC(=O)Nc2ccccc2)cc1	161.4*	3.07	3.7	104.6	-104.6	0.8	207.7*	140.3*	121.2*
Nc1cc(CN2C(=O)c3ccccc3C2=O)cc(Cl)c1O	91.4	0.95	1.2	8.7	-8.7	-0.3	·	·	·
CN1CCOCCOCCN(C)C(=O)N2CCOCCOCCN(CCOCC2)C1=O	106.6	1.4	-1.5	-9.1	9.1	-0.2	·	·	·
O=[N+]([O-])c1ccccc1-c1nc(-c2ccc(Br)o2)no1	170.5*	0.99	-0.4	159.8*	-159.8	-0.2	199.6*	132.3	137.1*
NS(=O)(=O)c1cccc(NC(=O)c2cc3ccccc3o2)c1	113.8	1.28	0.6	16.8	-16.8	-0.3	·	·	·
COc1cc(/C=C(\C#N)C(=O)NCC2CCCO2)ccc1OCC(N)=O (centres undefined)	106.1	1.08	0.2	20.4	-20.4	-0.4	·	·	·
O=C(Cc1nc(=O)c2ccccc2s1)Nc1ccccc1	156.8*	5.76*	1.9	189.3*	-189.3	0.4	273.5*	144.9*	121.8*
O=C1OC(Cc2ccccn2)C(O)=C1C1=NCCCCN1 (centres undefined)	152.0*	2.12	3.1	105.4	-105.4	0.2	150.6*	114.6	114.4*
Cc1cc2cc(CCNC(=O)c3cccs3)c(=O)[nH]c2cc1C	151.4*	2.04	3.3	97.9	-97.9	1.5	175.8*	131.1	96.5
Cn1cccc1-c1nc2ccc(NC(=O)c3ccc([N+](=O)[O-])cc3)cc2[nH]1	100.0	1.06	0.7	·	·	-0.5	·	·	·
CC(=O)Oc1ccc(/C=N/NC(=S)Nc2ccccc2)cc1	160.5*	5.31*	7.3	50.1	-50.1	-0.1	209.0*	127.8	93.7
CCOC(=O)CSc1nc2cc3c(cc2cc1C#N)OCO3	155.3*	4.08*	-1.9	111.8	-111.8	0.0	222.7*	143.5*	115.4*
CC(=O)Nc1ccc(NC(=O)CN(c2cccc(C)c2)S(C)(=O)=O)cc1	99.1	0.92	0.0	19.2	-19.2	-0.2	·	·	·
COc1ccc2nc(-c3ccco3)c(-c3ccco3)nc2c1	98.9	0.75	-1.2	5.5	-5.5	-0.2	·	·	·
Cc1cccc(NC(=O)Nc2ccc(C#N)cc2)n1	208.2*	1.24	-3.0	16.1	-16.1	-0.1	140.9*	135.8*	125.3*
SMILES	STAT1 act	NF-kB expr up	Wee1 degr inh	APP 5'UTR act	APP 5UTR inh	Hsp70 act	STAT1 activ conf	NFkB act STAT1ct	STAT3 act 2
CN(C)CCNc1oc(/C=C/c2ccccc2)nc1C#N	99.5	1.73	0.3	10.1	-10.1	-0.3	·	·	·
CCOc1ccc2nc(NC(=O)Nc3ccccc3)sc2c1	154.9*	2.46	4.4	147.8*	-147.8	0.3	224.0*	138.6*	114.6*
O=C(N/N=C/C(Cl)=C/c1ccccc1)c1ccco1	156.4*	4.27*	1.5	88.7	-88.7	2.2	185.5*	133.7*	109.2
O=C(O)c1ccc(N=NN2CCCCCC2)cc1	156.7*	1.84	8.6	83.8	-83.8	0.1	166.3*	115.6	120.2*
CCOC(=O)c1nnn(-c2nonc2-n2cccc2)c1CN1CCC(C)CC1	97.5	0.74	0.1	11.4	-11.4	-0.3	·	·	·
CC1=CC(C)(C)Nc2ccc(OC(=O)CN3C(=O)c4ccccc4C3=O)cc21	86.2	0.22	-2.1	-42.2	42.2	-0.4	·	·	·
Cn1c(CNC(=O)c2ccco2)nnc1SCC(=O)Nc1cccc(F)c1	97.9	1.04	3.1	8.1	-8.1	-0.1	·	·	·
COc1ccc(NC(=S)Nc2ccc3nccnc3c2)cc1	153.3*	0.98	1.0	23.9	-23.9	0.1	141.1*	109.3	98.5
O=C(Nc1nc(-c2ccc(Cl)s2)cs1)c1cccs1	111.0	1.64	1.7	66.3	-66.3	-0.1	·	·	·
CCc1ccc(C2=NN(S(C)(=O)=O)C(c3cccs3)C2)cc1 (centres undefined)	156.5*	8.37*	3.7	182.4*	-182.4	0.3	217.8*	142.0*	128.5*
CCCCOC(=O)Nc1nc2ccccc2s1	153.0*	5.42*	-1.6	12.0	-12.0	1.1	213.2*	133.1	105.0
CCNC(=S)NNC(=O)c1cc(-c2cccc(OC)c2)nc2ccccc12	98.4	1.01	1.8	-18.5	18.5	-0.2	·	·	·
CCC(=O)Nc1ccc2nc(C3CC3)n(Cc3ccc(C(C)(C)C)cc3)c(=O)c2c1	·	·	-0.1	·	·	·	·	·	·

Screening data (PubChem)
